Holding throughout (assay): qHTS profiling for inhibitors of Plasmodium falciparum proliferation (AID 504749); further: nearly all actives have a fitted effect of over 60% in size
Common to all, as to settings: P. falciparum in erythrocytes, SYBR Green DNA, 72 h; series mostly up to 28.7 µM
In general terms: qHTS replaces the single test concentration by a dilution series.

One assay concerns C2A. A digest of the protocol: (§1)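 SYBR Green fluorescence of parasite DNA, read after lysis and overnight dark incubation, measured growth over 72 h in erythrocyte culture at 0.3% parasitemia and 2.5% hematocrit. Data normalised to DMSO and 0.29 uM artemisinin, with plate-drift correction.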
A further assay deals with CP185. A digest of the protocol:
as §1

In a further assay the test system is CP191. In a few lines: as §1
The subject of a further assay is CP192. A digest of the protocol: as §1
The next assay relates to CP194. A digest of the protocol: as §1
For another assay, the system named is CP201. A digest of the protocol:
as §1

Another assay relates to CP203. A digest of the protocol:
as §1

The next assay relates to CP211. In a few lines:
as §1

The next assay deals with CP215. In a few lines:
as §1

Another assay deals with CP217. In a few lines:
as §1

For a further assay, the system named is CP237. A digest of the protocol: as §1
The next assay relates to CP238. A digest of the protocol: as §1
The test system of the next assay is CP247. A digest of the protocol: as §1
A further assay deals with CP250. In a few lines: as §1
In another assay the test system is CP252. A digest of the protocol: as §1
In a further assay the test system is CP256. In a few lines:
as §1

The test system of a further assay is CP260. In a few lines: as §1
Another assay has as its system CP262. A digest of the protocol: as §1
For a further assay, the system named is CP265. A digest of the protocol: as §1
Another assay deals with CP266. In a few lines:
as §1

The values below come from PubChem BioAssay (NCATS).

Inconclusive results are not listed. Calls of active or inactive are those of the source. The call rests on the fitted dose curve; in most records, active means well fitted inhibition curve with a large enough effect; inconclusive means small, poorly fitted or top-dose-only effect; inactive means flat fitted curve, though single readings scatter.
Potency means the concentration at half of the fitted maximal effect.

For the compound `Nc1nc2c(c(=O)[nH]1)N(C=O)[C@H](CNc1ccc(C(=O)N[C@@H](CCC(=O)O)C(=O)O)cc1)CN2`, the Potency entry in the assay with C2A, in the assay on CP185, in the assay with CP191, with CP192, in the assay on CP194 and in the assay on CP201 was “inactive” in each case. In addition, the Potency entry in the assay on CP203, with CP211, with CP215, in the assay with CP217, with CP237 and with CP238 was “inactive” throughout. Further, the Potency entry in the assay on CP247, with CP250, with CP252, in the assay on CP256, with CP260 and in the assay on CP262 was “inactive” each time. Moreover, the Potency entry in the assay on CP265 and in the assay with CP266 was “inactive” each time.
`CCC(C(=O)O)C1CCC(C)C(C(C)C(O)C(C)C(=O)C(CC)C2OC3(C=CC(O)[C@@]4(CC[C@](C)(C5CC[C@@](O)(CC)C(C)O5)O4)O3)C(C)CC2C)O1` (stereo not given in full): the Potency in the assay on C2A was 1.12 µM (active); with CP185, 1.26 µM (active); with CP191, 1 µM (active); with CP192, 0.849 µM (active); with CP194 it was 0.601 µM (active); in the assay on CP201 it was 0.953 µM (active). Also, the Potency with CP203 is 0.269 µM (active); in the assay with CP211, 0.536 µM (active); with CP215, 0.675 µM (active); with CP217 it was 1.12 µM (active); in the assay with CP237, 0.447 µM (active); in the assay with CP238 it was 1.12 µM (active). In addition, the Potency in the assay on CP247 was 0.891 µM (active); with CP250, 1.12 µM (active); in the assay on CP252, 0.891 µM (active); in the assay on CP256 it was 2 µM (active); in the assay with CP260, 0.631 µM (active); with CP262, 0.849 µM (active). In addition, the Potency in the assay with CP265 is 1.26 µM (active); with CP266 it was 1.35 µM (active).
As for `OCC(O)C(O)C(O)CO` (stereo not given), the Potency entry in the assay on C2A, in the assay with CP185, in the assay on CP191, with CP192, in the assay on CP194 and in the assay with CP201 was “inactive” in each case. In addition, the Potency result in the assay on CP203, with CP211, with CP215, with CP217, in the assay on CP237 and with CP238 was “inactive” in each case. In addition, the Potency entry with CP247, in the assay on CP250, with CP252, with CP256, in the assay on CP260 and in the assay with CP262 was “inactive” in each case. In addition, the Potency entry with CP265 and in the assay on CP266 was “inactive” throughout.
Consider `COc1ccc([C@@H]2CNC(=O)C2)cc1OC1CCCC1`, for which the Potency result with C2A, with CP185, in the assay on CP191, in the assay with CP192, in the assay with CP194 and in the assay with CP201 was “inactive” each time. Besides, the Potency entry in the assay on CP203, in the assay with CP211, in the assay on CP215, in the assay with CP217, with CP237 and with CP238 was “inactive” throughout. Moreover, the Potency entry in the assay on CP247, in the assay with CP250, in the assay with CP252, with CP256, in the assay with CP260 and with CP262 was “inactive” in each case. The Potency entry with CP265 and in the assay on CP266 was “inactive” in each case.
As to `COc1ccc2c(c1OC)C(=O)OC2[C@H]1c2c(cc3c(c2OC)OCO3)CCN1C` (stereo not given in full), the Potency entry with C2A, in the assay on CP185, in the assay on CP191, in the assay with CP192, in the assay on CP194 and in the assay with CP201 was “inactive” throughout. Further, the Potency entry in the assay on CP203, in the assay with CP211, in the assay on CP215, in the assay on CP217, in the assay on CP237 and in the assay with CP238 was “inactive” in each case. Moreover, the Potency entry in the assay on CP247, with CP250, with CP252, with CP256, in the assay on CP260 and with CP262 was “inactive” in each case. The Potency result in the assay with CP265 and with CP266 was “inactive” each time.
Take `CCCCCCCCCCCC(CC1OC(=O)C1CCCCCC)OC(=O)C(CC(C)C)NC=O` (stereo not given): the Potency in the assay on C2A is 0.562 µM (active); with CP185 it was 0.708 µM (active); with CP191, 0.562 µM (active); in the assay with CP194, 9.53 µM (active); in the assay on CP217, 2.24 µM (active); with CP237, 0.794 µM (active). Further, the Potency with CP238 is 0.708 µM (active); in the assay with CP247 it was 0.398 µM (active); with CP250, 0.447 µM (active); in the assay with CP252 it was 0.794 µM (active); with CP256 it was 0.708 µM (active); in the assay with CP260, 0.794 µM (active). For the same compound, the Potency with CP265 was 0.631 µM (active). Also, the Potency result with CP192, in the assay with CP201, in the assay with CP262 and in the assay with CP266 was “inactive” throughout.
Take `COc1cccc2c1C(=O)c1c(O)c3c(c(O)c1C2=O)C[C@@](O)(C(=O)CO)C[C@@H]3O[C@H]1C[C@H](N)[C@H](OC2CCCCO2)[C@H](C)O1` (stereo not given in full): the Potency in the assay on C2A was 8.91 µM (active); in the assay on CP191, 8.91 µM (active); with CP192 it was 8.49 µM (active); in the assay on CP194, 9.53 µM (active); in the assay on CP201 it was 9.53 µM (active); in the assay on CP203, 4.78 µM (active). In addition, the Potency was 6.75 µM (active) in the assay with CP215; 4.47 µM (active) with CP217; 2.24 µM (active) in the assay on CP237; 5.01 µM (active) in the assay on CP238; 3.55 µM (active) in the assay on CP247; 2.51 µM (active) in the assay on CP250. Also, the Potency is 11.2 µM (active) with CP252; 8.91 µM (active) with CP256; 2.24 µM (active) in the assay with CP260; 8.91 µM (active) with CP265; 7.57 µM (active) in the assay on CP266. In addition, the Potency entry with CP262 is “inactive”.
